Assay results taken from PubChem BioAssay (EPA / NIEHS).
“And” between values parts separate entries of the source, which are not always exact repeats. Equal values may be shown once. Records with an inconclusive call do not appear. The source holds several records for some structures; these can differ, active in one and inactive in another. The source made the active and inactive calls. The calls were made as follows, unless noted: active = hit-call score of the fitted dose curve at least 0.9, where 1 is the maximum; inconclusive = response in the unintended direction; inactive = score below 0.9.

Columns and labels:
[1] = BSK_3C_VCAM1: BioMAP Diversity Plus: 3C Assay for Vascular cell adhesion molecule 1 (VCAM1) Biomarker Activity (AID 2282999; active = hit-call score of the fitted dose curve at least 0.9, where 1 is the maximum; inactive = score below 0.9); details: BioMAP 3C HUVEC, VCAM1 ELISA, cytokine-stimulated; actives raise or lower the signal
How it was run: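 Human umbilical vein endothelial cells (3C system), biomarker read by ELISA 24 h after dosing; bidirectional fit against DMSO baseline. Cytotoxicity tracked by SRB total-protein staining in parallel cultures at biomarker time.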

[2] = BSK_4H_Eotaxin3: BioMAP Diversity Plus: 4H Assay for Eotaxin 3 Biomarker Activity (AID 2283000; active = hit-call score of the fitted dose curve at least 0.9, where 1 is the maximum; inactive = score below 0.9); details: primary human endothelial cells (HUVEC); actives raise or lower the signal
How it was run: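 Eotaxin-3 (CCL26) levels were measured by ELISA in HUVEC primary cultures 24 h post-dosing. Gain or loss of signal was fitted in both directions, with DMSO serving as baseline and negative control.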

[3] = molecular target: human Peroxisome Proliferator-activated Receptor alpha (PPARa), PPARA (gene 5465) (UniProt Q07869); assay: ATG_PPARa_TRANS: Attagene TRANS-FACTORIAL HepG2 Assay for human Peroxisome Proliferator-activated Receptor alpha (PPARa) (AID 2283001);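 as to AC50: potency for gain of reporter signal over DMSO so agonist or activator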
human Peroxisome Proliferator-activated Receptor alpha (PPARa), PPARA (gene 5465), sequence (Q07869 whole entry, looked up, the tested form may be a part): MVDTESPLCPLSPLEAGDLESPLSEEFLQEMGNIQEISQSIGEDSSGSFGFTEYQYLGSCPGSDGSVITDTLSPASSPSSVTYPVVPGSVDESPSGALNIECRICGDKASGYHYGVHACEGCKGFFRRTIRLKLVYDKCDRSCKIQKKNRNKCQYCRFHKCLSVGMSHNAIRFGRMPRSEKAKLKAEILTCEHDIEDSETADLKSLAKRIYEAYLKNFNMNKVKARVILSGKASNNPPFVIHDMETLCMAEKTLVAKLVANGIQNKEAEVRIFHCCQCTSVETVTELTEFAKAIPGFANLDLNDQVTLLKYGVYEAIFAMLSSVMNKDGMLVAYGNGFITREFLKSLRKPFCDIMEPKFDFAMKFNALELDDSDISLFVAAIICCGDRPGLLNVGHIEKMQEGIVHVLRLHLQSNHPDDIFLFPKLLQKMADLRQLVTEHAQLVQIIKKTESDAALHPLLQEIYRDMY
How it was run: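 HepG2 cells transiently transfected with multiplexed GAL4-UAS reporters driven by exogenous chimeric NR-Gal4 proteins; reporter mRNA measured after 24 h dosing. Read-out by RT-PCR, 6-FAM labelling, HpaI digestion and capillary electrophoresis; gain of signal versus DMSO.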

[4] = molecular target: human Peroxisome Proliferator-activated Receptor delta (PPARd), PPARD (gene 5467) (UniProt Q03181); assay: ATG_PPARd_TRANS: Attagene TRANS-FACTORIAL HepG2 Assay for human Peroxisome Proliferator-activated Receptor delta (PPARd) (AID 2283002)
human Peroxisome Proliferator-activated Receptor delta (PPARd), PPARD (gene 5467), sequence (Q03181 whole entry, looked up, the tested form may be a part): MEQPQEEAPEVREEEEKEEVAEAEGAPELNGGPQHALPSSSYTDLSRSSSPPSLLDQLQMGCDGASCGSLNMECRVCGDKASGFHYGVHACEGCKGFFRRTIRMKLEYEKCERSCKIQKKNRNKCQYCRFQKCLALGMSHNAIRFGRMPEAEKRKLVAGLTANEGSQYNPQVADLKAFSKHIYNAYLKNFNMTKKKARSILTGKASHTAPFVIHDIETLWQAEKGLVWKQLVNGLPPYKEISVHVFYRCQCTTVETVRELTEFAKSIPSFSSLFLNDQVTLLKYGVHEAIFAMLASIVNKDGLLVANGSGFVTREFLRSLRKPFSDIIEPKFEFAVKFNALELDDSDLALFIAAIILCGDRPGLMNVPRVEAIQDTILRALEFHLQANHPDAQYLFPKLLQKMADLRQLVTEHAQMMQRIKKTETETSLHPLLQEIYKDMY
How it was run: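 HepG2 cells transiently transfected with GAL4-UAS multiplexed reporter units driven by exogenous chimeric NR-GAL4 proteins; 24 h compound exposure. Reporter mRNA measured by RT-PCR, 6-FAM primer extension, HpaI digestion and capillary electrophoresis; gain of signal fitted relative to DMSO.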

[5] = read-out: Intercellular Adhesion Molecule 1 (ICAM1), ICAM1 (gene 3383); assay: BSK_3C_ICAM1: BioMAP Diversity Plus: 3C Assay for Intercellular Adhesion Molecule 1 (ICAM1) Biomarker Activity (AID 2283003; active = hit-call score of the fitted dose curve at least 0.9, where 1 is the maximum; inactive = score below 0.9); details: primary human endothelial cells (HUVEC); actives raise or lower the signal
How it was run: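 HUVEC primary cells stimulated under 3C conditions; ICAM1 measured by ELISA 24 h after compound dosing. Curves fitted bidirectionally against the DMSO baseline. Overt cytotoxicity checked by SRB staining of parallel cultures.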

[6] = molecular target: human Retinoic Acid Receptor beta (RARb), RARB (gene 5915) (UniProt P10826); assay: ATG_RARb_TRANS: Attagene TRANS-FACTORIAL HepG2 Assay for human Retinoic Acid Receptor beta (AID 2283004)
human Retinoic Acid Receptor beta (RARb), RARB (gene 5915), sequence (P10826 whole entry, looked up, the tested form may be a part): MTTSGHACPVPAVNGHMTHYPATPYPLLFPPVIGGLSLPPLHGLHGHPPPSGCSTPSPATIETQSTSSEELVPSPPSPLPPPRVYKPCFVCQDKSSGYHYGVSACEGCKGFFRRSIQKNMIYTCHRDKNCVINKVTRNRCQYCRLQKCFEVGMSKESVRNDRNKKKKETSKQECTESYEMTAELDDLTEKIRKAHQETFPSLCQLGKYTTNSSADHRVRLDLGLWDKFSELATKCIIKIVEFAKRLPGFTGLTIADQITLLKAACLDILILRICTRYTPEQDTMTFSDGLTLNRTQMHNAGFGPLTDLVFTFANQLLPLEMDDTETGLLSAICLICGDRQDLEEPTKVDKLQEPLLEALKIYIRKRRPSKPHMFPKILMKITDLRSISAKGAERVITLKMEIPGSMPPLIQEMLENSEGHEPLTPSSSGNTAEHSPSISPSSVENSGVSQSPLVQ
How it was run: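 HepG2 cells were transiently transfected with GAL4-UAS reporter units that report activity of exogenous chimeric NR-Gal4 proteins, then exposed to compound for 24 h. Reporter mRNA was quantified by RT-PCR with capillary electrophoresis fluorescence, as gain of signal over DMSO.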

[7] = molecular target: Retinoic acid receptor alpha (Homo sapiens) (UniProt P10276); assay: ATG_RARa_TRANS: Attagene TRANS-FACTORIAL HepG2 Assay for human Retinoic Acid Receptor alpha (RARa) (AID 2283005)
Retinoic acid receptor alpha (Homo sapiens), sequence (P10276 whole entry, looked up, the tested form may be a part): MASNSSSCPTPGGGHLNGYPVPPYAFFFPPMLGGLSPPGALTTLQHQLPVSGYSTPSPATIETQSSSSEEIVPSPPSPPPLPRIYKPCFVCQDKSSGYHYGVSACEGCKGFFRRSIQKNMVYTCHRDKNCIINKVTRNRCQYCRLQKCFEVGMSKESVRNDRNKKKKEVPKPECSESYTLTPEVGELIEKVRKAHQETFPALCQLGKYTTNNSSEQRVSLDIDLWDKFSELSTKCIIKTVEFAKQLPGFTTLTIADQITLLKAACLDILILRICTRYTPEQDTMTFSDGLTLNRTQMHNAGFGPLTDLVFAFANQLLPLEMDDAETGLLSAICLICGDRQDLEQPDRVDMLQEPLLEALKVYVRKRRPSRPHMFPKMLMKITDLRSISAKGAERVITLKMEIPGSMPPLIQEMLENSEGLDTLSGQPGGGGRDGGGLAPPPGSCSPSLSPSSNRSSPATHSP
How it was run: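 HepG2 transiently transfected with multiplex GAL4-UAS reporter units including a human RARa–GAL4 chimera; 24 h compound exposure. Reporter mRNA quantified by RT-PCR, 6-FAM labeling and capillary electrophoresis; gain of signal versus DMSO.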

[8] = BSK_3C_Proliferation: Cell Proliferation Assessment in the BioMAP Diversity Plus: 3C Assay (AID 2283006; active = hit-call score of the fitted dose curve at least 0.9, where 1 is the maximum; inactive = score below 0.9;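 as to AC50: potency may reflect either rise or fall in cell number versus DMSO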); details: primary human endothelial cells (HUVEC)
How it was run: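 Subconfluent HUVEC (3C system) cultured with chemical; relative cell number read at 48 h by sulforhodamine B total-protein staining (0.1% SRB after 10% TCA fixation, 560 nm). Bidirectional fit relative to DMSO.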

[9] = molecular target: Peroxisome proliferator-activated receptor gamma (Homo sapiens) (UniProt P37231); assay: ATG_PPARg_TRANS: Attagene TRANS-FACTORIAL HepG2 Assay for human Peroxisome Proliferator-activated Receptor-gamma (PPARg) (AID 2283007)
Peroxisome proliferator-activated receptor gamma (Homo sapiens), sequence (P37231 whole entry, looked up): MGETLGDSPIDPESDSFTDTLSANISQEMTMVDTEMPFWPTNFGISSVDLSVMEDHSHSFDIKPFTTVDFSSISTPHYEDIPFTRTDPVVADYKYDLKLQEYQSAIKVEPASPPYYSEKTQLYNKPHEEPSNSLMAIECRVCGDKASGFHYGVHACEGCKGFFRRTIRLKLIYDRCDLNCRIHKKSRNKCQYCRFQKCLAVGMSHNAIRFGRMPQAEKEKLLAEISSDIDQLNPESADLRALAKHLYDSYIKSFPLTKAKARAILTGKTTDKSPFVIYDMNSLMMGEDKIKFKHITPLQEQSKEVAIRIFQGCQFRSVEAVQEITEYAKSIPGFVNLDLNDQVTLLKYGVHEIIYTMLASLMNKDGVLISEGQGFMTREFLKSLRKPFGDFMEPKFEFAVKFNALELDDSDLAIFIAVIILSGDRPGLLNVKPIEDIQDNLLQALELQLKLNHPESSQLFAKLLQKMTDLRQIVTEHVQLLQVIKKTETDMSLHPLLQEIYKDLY
How it was run: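 Human hepatoma HepG2, transient MRTU transfection, 24 h treatment. mRNA reporter signal by RT-PCR plus capillary electrophoresis, fluorescence detection; fitted for increase over DMSO negative control.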

[10] = molecular target: Nuclear receptor subfamily 1 group I member 2 (Homo sapiens) (UniProt O75469); assay: ATG_PXR_TRANS: Attagene TRANS-FACTORIAL HepG2 Assay for human Pregnane X Receptor (PXR) (AID 2283008)
Nuclear receptor subfamily 1 group I member 2 (Homo sapiens), sequence (O75469 whole entry, looked up, the tested form may be a part): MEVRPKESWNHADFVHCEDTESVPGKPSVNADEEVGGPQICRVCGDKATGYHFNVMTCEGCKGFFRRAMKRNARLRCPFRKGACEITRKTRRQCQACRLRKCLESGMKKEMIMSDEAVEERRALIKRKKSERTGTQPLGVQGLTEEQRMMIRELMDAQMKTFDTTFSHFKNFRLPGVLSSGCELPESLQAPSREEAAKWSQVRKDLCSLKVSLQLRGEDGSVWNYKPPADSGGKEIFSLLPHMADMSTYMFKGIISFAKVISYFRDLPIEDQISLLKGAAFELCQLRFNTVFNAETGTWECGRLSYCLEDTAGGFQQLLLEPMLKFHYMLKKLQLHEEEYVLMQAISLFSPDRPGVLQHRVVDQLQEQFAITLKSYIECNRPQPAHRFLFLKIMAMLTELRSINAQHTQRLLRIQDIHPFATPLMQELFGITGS
How it was run: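 HepG2 cells transiently transfected with multiple reporter units, here a PXR-GAL4 chimera driving a GAL4-UAS reporter; 24 h compound exposure. Reporter mRNA measured by RT-PCR, FAM labelling and capillary electrophoresis; gain of signal fitted against DMSO baseline.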

Measured: AC50

NS(=O)(=O)C(F)(F)C(F)(F)C(F)(F)C(F)(F)C(F)(F)C(F)(F)C(F)(F)C(F)(F)F
inactive: [3] | [4] | [5] | [6] | [7] | [10]
active: [1] 35.2 µM and 55 µM and 55.3 µM | [2] 30.6 µM and 46.8 µM and 54 µM | [3] 88.4 µM | [5] 56.8 µM and 51.5 µM | [8] 30.3 µM and 38.9 µM | [9] 100 µM and 59 µM and 41.8 µM

CC(C)(c1ccccc1)c1ccc(O)cc1
active: [1] 32.9 µM | [2] 35.3 µM | [5] 36.4 µM | [9] 18.3 µM | [10] 2.93 µM [middle of 4 runs]
inactive: [3] | [4] | [6] | [7] | [9]

Nn1cnnc1
inactive: [1] | [2] | [3] | [5] | [6] | [8] | [9]

ClC1=C(Cl)[C@]2(Cl)[C@@H]3[C@H]4C[C@H]([C@@H]5O[C@H]45)[C@@H]3[C@@]1(Cl)C2(Cl)Cl
inactive: [1] | [2] | [3] | [5] | [7] | [9] | [10]
active: [6] 0.859 µM | [8] 8.62 µM

O=S(=O)(O)C(F)(F)C(F)(F)C(F)(F)C(F)(F)F
inactive: [1] | [2] | [3] | [4] | [5] | [8] | [9] | [10]

Clc1ccc(Cl)cc1
inactive: [1] | [2] | [3] | [4] | [5] | [6] | [8] | [9] | [10]

Sc1ccccc1
inactive: [1] | [2] | [3] | [4] | [5] | [8] | [10]

C=CC(=O)NCNC(=O)C=C
inactive: [1] | [2] | [3] | [5] | [8] | [9]

O=C(NC(=O)c1c(F)cccc1F)Nc1cc(Cl)c(OC(F)(F)C(F)F)c(Cl)c1
inactive: [1] | [2] | [3] | [4] | [5] | [7] | [8] | [9] | [10]

c1ccc(-c2ccccc2)cc1
inactive: [1] | [2] | [3] | [4] | [5] | [8] | [10]

CCCCCCCCCc1ccc(O)cc1
inactive: [4] | [6] | [7] | [10]
active: [1] 13.8 µM | [2] 15.2 µM | [3] 33.4 µM and 21.6 µM and 16.9 µM | [4] 25.5 µM and 33.4 µM | [5] 15.4 µM | [8] 11.2 µM | [9] 33.4 µM and 25.1 µM and 9.23 µM | [10] 21.2 µM

Clc1ccc(C(c2ccccc2Cl)C(Cl)(Cl)Cl)cc1 (stereo not given)
active: [1] 21 µM | [2] 20.3 µM | [5] 21.7 µM | [8] 7.61 µM | [10] 3.39 µM and 2.82 µM and 3.97 µM
inactive: [3] | [4] | [9] | [10]

O=C(O)C(F)(F)C(F)(F)C(F)(F)C(F)(F)C(F)(F)C(F)(F)C(F)(F)C(F)(F)F
active: [1] 49.5 µM and 30 µM | [2] 40.2 µM and 43.3 µM | [3] 15.9 µM and 27.4 µM and 22.5 µM | [8] 49.7 µM and 48 µM | [9] 43.4 µM and 70 µM and 42.3 µM | [10] 47.5 µM and 104 µM and 50 µM
inactive: [1] | [2] | [4] | [5] | [8]

COc1ccc(O)c(C(C)(C)C)c1
active: [10] 4.55 µM
inactive: [1] | [2] | [3] | [5] | [6] | [7] | [8] | [9]
